{"source": "ChEMBL document CHEMBL1201862", "about": "“PubChem BioAssay data set” (2004)", "note": "Out of some 400,000 compounds screened, about 2,100 (0.53%) were called active. Inconclusive results (about 14%) are left out. The rule behind the calls is not given here. Many of the other results were omitted from the sample, so actives are more common in it than they were.", "data": [{"biological_target": "Ataxin-2 (Homo sapiens) (UniProt Q99700)", "sequence (Q99700 whole entry)": "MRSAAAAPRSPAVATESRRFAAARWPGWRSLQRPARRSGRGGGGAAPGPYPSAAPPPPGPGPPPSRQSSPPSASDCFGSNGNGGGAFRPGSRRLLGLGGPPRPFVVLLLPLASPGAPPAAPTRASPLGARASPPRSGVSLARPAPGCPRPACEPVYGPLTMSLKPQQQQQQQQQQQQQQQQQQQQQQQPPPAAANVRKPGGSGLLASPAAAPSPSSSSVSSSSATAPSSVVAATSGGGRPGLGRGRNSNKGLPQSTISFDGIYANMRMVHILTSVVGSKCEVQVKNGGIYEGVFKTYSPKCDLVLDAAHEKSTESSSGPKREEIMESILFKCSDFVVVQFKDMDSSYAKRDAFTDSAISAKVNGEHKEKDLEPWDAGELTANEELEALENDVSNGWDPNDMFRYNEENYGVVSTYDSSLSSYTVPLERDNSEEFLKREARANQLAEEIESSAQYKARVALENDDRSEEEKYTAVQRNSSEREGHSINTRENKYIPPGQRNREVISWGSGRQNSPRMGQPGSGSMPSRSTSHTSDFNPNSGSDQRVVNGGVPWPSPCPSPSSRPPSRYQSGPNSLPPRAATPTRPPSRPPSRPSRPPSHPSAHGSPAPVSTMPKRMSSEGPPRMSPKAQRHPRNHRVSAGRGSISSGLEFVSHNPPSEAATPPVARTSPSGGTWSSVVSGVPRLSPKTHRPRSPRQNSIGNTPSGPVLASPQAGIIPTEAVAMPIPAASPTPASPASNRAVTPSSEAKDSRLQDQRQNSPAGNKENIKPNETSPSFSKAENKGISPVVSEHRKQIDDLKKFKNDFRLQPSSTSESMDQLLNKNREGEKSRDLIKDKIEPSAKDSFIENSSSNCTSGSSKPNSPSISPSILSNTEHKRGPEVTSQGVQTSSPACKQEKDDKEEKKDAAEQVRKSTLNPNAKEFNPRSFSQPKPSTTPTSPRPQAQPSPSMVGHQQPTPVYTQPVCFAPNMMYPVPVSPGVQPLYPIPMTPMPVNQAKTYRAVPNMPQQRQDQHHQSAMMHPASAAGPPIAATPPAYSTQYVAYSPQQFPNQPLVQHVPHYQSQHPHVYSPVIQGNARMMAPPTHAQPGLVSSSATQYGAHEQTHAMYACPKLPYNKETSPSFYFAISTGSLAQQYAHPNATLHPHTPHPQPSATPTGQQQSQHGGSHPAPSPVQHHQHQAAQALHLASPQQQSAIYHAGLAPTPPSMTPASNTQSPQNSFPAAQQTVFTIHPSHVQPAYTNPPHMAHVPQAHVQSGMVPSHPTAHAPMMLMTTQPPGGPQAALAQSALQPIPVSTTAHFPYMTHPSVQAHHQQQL", "assay": "qHTS for Inhibitors of ATXN expression.", "format": "functional", "values": [{"smiles": "CCN(CC)c1ccc2cc(C(N)=O)/c(=N\\NC(=O)c3ccncc3)oc2c1", "Potency": "inactive"}, {"smiles": "N#Cc1cnn2c(-c3cccc([N+](=O)[O-])c3)ccnc12", "Potency": "inactive"}, {"smiles": "COc1ccc(NC(=O)CSc2n[nH]c(C(C)C)n2)c([N+](=O)[O-])c1", "Potency": "inactive"}, {"smiles": "Cc1c2ccccc2nc2c(F)c(N(C)C)c(F)c(F)c12", "Potency": "inactive"}, {"smiles": "CC1Nc2nc(N(C)C)nc(O)c2NC1C", "note": "(centres undefined)", "Potency": "inactive"}, {"smiles": "CCOc1nc2cnccc2n(CC(=O)Nc2ccc(C)c(C)c2)c1=O", "Potency": "inactive"}, {"smiles": "Cc1cc(F)ccc1NC(=O)c1sc2nc(-c3cccs3)ccc2c1N", "Potency": "inactive"}, {"smiles": "Fc1ccc(Br)cc1C1C=C(c2ccc(Br)cc2)Nc2nnnn21", "note": "(centres undefined)", "Potency": "inactive"}, {"smiles": "C#CCOc1ccc(C2C3=C(CCCC3=O)N(CC(=O)O)C3=C2C(=O)CCC3)cc1Br", "Potency": "inactive"}, {"smiles": "C=CCNc1nnc(SC2CC(=O)N(c3ccc(OC)cc3)C2=O)s1", "note": "(centres undefined)", "Potency": "39.8 µM (active)"}, {"smiles": "Cc1ccccc1-c1ccc(/C=C2/SC(N3CCOCC3)=NC2=O)o1", "Potency": "inactive"}, {"smiles": "FC(F)(F)c1cccc(NC(S)=NCc2ccc(Cl)cc2)c1", "Potency": "inactive"}, {"smiles": "CC(=O)Nc1ccc(NC2=C(Cl)C(=O)c3ccccc3C2=O)cc1", "Potency": "28.2 µM (active)"}, {"smiles": "C[n+]1c(/C=C/c2ccc(O)cc2)ccc2ccccc21", "Potency": "26.7 µM (active)"}, {"smiles": "O=C(Nc1nnc(-c2ccc3c(c2)CCCC3)o1)c1ccccc1", "Potency": "39.8 µM (active)"}, {"smiles": "CCc1ccccc1S(=O)(=O)Cc1ccc(C(=O)NCCc2ccc(Cl)cc2)o1", "Potency": "25.1 µM (active)"}, {"smiles": "N#Cc1c(N)n(-c2cccc(C(=O)O)c2)c2nc3ccccc3nc12", "Potency": "inactive"}, {"smiles": "Cc1ccc(-c2ccc(CN3C(CC(C)C)C(=O)N(Cc4cn(CCC5OCCCO5)nn4)CCS3(=O)=O)cc2)cc1", "note": "(centres undefined)", "Potency": "20 µM (active)"}, {"smiles": "O=C(N/N=C/c1sc(N2CCOCC2)nc1-c1ccccc1)c1cccc(S(=O)(=O)N2CCCC2)c1", "Potency": "inactive"}, {"smiles": "O=C(O)c1ccc(OS(=O)(=O)c2cccc(C(F)(F)F)c2)cc1", "Potency": "inactive"}, {"smiles": "COc1ccccc1OCCCCN1CCCCC1", "Potency": "inactive"}, {"smiles": "O=c1c2nccnc2[nH]c(=S)n1Cc1ccccc1Cl", "Potency": "inactive"}, {"smiles": "CCOc1ccc(/C=C/C(=O)c2cc(Br)ccc(=O)c2O)cc1", "Potency": "22.4 µM (active)"}, {"smiles": "Cc1c(Cc2ccccc2)c(NCCCO)n2c(nc3ccccc32)c1C#N", "Potency": "inactive"}, {"smiles": "COC(=O)[C@]12CCCCC=C1N(CCC1=CCCCC1)C(=O)[C@H](CC(=O)NCc1cccc3ccccc13)C2", "Potency": "25.1 µM (active)"}, {"smiles": "COc1ccc(CCn2c(C)cc(C(=O)CCl)c2C)cc1OC", "Potency": "39.8 µM (active)"}, {"smiles": "Cc1ccc(-c2nc3ccccc3c(=O)o2)cc1", "Potency": "inactive"}, {"smiles": "CN(C)CCN(C(=O)C1CCCCC1)c1nc2cc3c(cc2s1)OCCO3", "Potency": "inactive"}, {"smiles": "Cc1ccc(-c2cc(-c3ccco3)c3c(N)c(C(=O)NN)oc3n2)cc1", "Potency": "inactive"}]}]}
